# Screening data: PubChem, The Scripps Research Institute Molecular Screening Center
# A selection: hits, their analogues and other compounds. The true share with any hit is near 4.8%.
# hcDAF-12 act: activators of H. contortus DAF-12 nuclear receptor; HEK293 hcDAF-12 lit1-tk-luc reporter, luminescence; 0% DMSO, 100% Δ7-dafachronic acid; activation, % at 6.8 µM; 370,000 compounds, 1.4% hits;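 active means activation above the mean of all tested compounds plus 3 SD, cut at about 5.5% in these data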
# ssDAF12 agonist: S. stercoralis DAF-12 activation, primary screen; HEK293 ssDAF-12/GRIP1 lit1-tk-luc reporter, luminescence; % of 3 µM dafachronic acid response; activation, % at 6.8 µM; 370,000 compounds, 1% hits; AID 652126;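 active means activation above the mean over all tested compounds plus 3 SD, cut at about 0.9% in these data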
# DAX1 inh-1: blocks DAX1 repression of SF-1 activated StAR promoter; HEK293T StAR-luciferase reporter, SF-1/DAX-1 repression relief; inhibition, % at 6.8 µM; 370,000 compounds, 1.1% hits; AID 652010;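 active means inhibition above the mean over all tested compounds plus 3 SD, cut at about 3.6% in these data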;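 further: higher inhibition means more luminescence from relief of DAX-1 repression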
# hgDAF12 agonist: hgDAF-12 agonism, primary luciferase screen; HEK293 GAL4-hgDAF12 UAS-luciferase reporter, agonist luminescence; normalized to butyrate control; 370,000 compounds, 1.8% hits; AID 687014; activation, % at 6.8 µM;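 active means activation above a cutoff set at the mean of all screened compounds plus 3 SD, cut at about 10% in these data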
# DAX1 inh-2: NR0B1 (DAX1) inhibition; P51843; HEK293 Gal4-DAX1 luciferase reporter, luminescence; inhibition, % at 6.75 µM; 340,000 compounds, 0.99% hits;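 active means inhibition above the mean over all tested compounds plus 3 SD, cut at about 4.2% in these data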;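 further: inhibition shows as a rise in luminescence from relieved DAX1 repression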
# Target sequence (P51843 207-470 limits assumed): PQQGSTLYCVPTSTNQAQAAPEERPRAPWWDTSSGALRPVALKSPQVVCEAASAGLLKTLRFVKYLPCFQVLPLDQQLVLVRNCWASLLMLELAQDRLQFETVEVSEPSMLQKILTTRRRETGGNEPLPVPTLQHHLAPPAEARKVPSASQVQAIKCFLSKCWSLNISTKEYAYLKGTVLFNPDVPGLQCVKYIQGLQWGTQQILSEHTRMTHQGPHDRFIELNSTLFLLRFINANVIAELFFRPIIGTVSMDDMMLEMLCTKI
# SMARCA2 act: activators of SMARCA2 function | 370,000 compounds, 1% hits | AID 652017 | activation, % at 9.1 µM | MG213 cells, MMTV-luciferase reporter, dexamethasone, overnight; in the data active means activation above about 7.8%
# DAX1 inh confirm: NR0B1 (human) inhibition, confirmation | 2,400 compounds, 87% hits | shares compounds with DAX1 inh-1 | HEK293T StAR-promoter luciferase reporter, SF-1/DAX-1 repression | inhibition, % at 6.8 µM | AID 652134;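 active means inhibition above the average of every tested compound plus 3 SD, cut at about 3.8% in these data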;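 further: active compounds raise luminescence by relieving repression of the StAR reporter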
# SF1 AF2mut Luc: counter-screen for DAX1 inhibitors: nonselective inhibitors with SF-1 AF2 mutant | inhibition, % at 6.8 µM | 2,400 compounds, 78% hits | HEK293 StAR-luciferase, luminescence | AID 652136 | shares compounds with DAX1 inh-1;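 active means inhibition above the mean of all tested compounds plus 3 SD, cut at about 3% in these data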
# SMARCA2 act conf: SMARCA2 activation, confirmation screen | shares compounds with SMARCA2 act | MG213 cells, MMTV-luciferase with dexamethasone, luminescence, overnight; MG213 cells expressing E1A, Rb sequestered; DMSO wells 0%, reference activator 100% | 3,500 compounds, 30% hits | activation, % at 9.1 µM;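 active means activation above its plate's cutoff, the mean activation of tested wells plus 3 SD, cut at about 7.9% in these data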
# GAL4-VP16 Luc: activates GAL4-VP16 luciferase, flagging SMARCA2 activator hits | HEK293 GAL4-VP16 pG5luc reporter, luciferase luminescence; scaled: DMSO wells 0%, SAHA wells 100% | 3,500 compounds, 41% hits | AID 686939 | activation, % at 9.1 µM | shares compounds with SMARCA2 act;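 active means activation above the solvent-only control well mean plus 3 SD, averaged across control plates, cut at about 5.2% in these data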
# LXRb hcDAF ctr: counter-screen for hcDAF-12 agonists: agonists of human LXR-beta | shares compounds with hcDAF-12 act | HEK293 Gal4-LXR tk-luc reporter, luminescence, 24 h; normalized: DMSO 0%, positive control 100% | activation, % at 6.8 µM | 3,400 tested, under 10 active | AID 743027;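 active means mean percent activation of the reporter above a cutoff set as the average over tested compounds plus their standard deviation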
# Target sequence (P55055 whole entry, looked up, the tested form may be a part): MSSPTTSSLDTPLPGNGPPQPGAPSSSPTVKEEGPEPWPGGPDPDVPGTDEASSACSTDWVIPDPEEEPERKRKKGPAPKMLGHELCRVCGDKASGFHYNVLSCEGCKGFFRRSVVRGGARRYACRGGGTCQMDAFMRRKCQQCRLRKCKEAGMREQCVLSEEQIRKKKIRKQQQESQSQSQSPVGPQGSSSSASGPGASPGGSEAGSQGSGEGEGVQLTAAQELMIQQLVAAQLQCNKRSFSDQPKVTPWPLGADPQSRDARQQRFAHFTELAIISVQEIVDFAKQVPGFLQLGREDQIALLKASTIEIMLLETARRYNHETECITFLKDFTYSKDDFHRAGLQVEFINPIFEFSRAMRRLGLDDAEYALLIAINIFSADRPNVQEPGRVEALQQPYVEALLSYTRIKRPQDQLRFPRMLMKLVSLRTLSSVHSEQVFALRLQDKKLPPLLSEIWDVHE
# hcDAF12 conf: hcDAF-12 agonism, confirmation assay. shares compounds with hcDAF-12 act. HEK293 hcDAF-12 lit1-tk-luc reporter, luminescence; % of Δ7-dafachronic acid response. activation, % at 6.8 µM. 3,400 compounds, 61% hits;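 active means mean activation across triplicate tests above the threshold derived from the earlier primary screen, cut at about 5.5% in these data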
# hgDAF12 ag: confirmation of H. glycines DAF-12 agonists; 3,300 compounds, 80% hits; shares compounds with hgDAF12 agonist; activation, % at 6.8 µM; HEK293 GAL4-hgDAF12 luciferase reporter, agonist mode; percent of butyrate response;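 active means mean activation over triplicate wells above the hit cutoff derived from the earlier primary screen, cut at about 11% in these data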
# LXR ag 2: counter-screen for DAF-12 agonists: agonists of human LXR-beta. shares compounds with hgDAF12 agonist. 3,300 tested, under 10 active. HEK293 Gal4-LXR luciferase reporter, 24 h. activation, % at 6.8 µM;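 active means mean activation of the triplicate above a set limit carried over from the primary screen, none filed active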
# Numbers stand for hits; – = inactive; · = no result shown.
SMILES,hcDAF-12 act,ssDAF12 agonist,DAX1 inh-1,hgDAF12 agonist,DAX1 inh-2,SMARCA2 act,DAX1 inh confirm,SF1 AF2mut Luc,hgDAF12 ag,LXR ag 2,others
COC(=O)c1ccc(COc2ccc(C(C)(C)C)cc2)o1,–,–,–,–,–,–,·,·,·,·,
COc1ccc(-c2csc(C(O)c3ccc(F)cc3)n2)cc1OC (centres undefined),–,–,–,–,·,–,·,·,·,·,
Nc1nc2cc(Cl)c(Br)cc2o1,–,–,–,–,–,–,·,·,·,·,
CCn1cnc2cc(NCc3nc4ccccc4n3C)ccc21,15,1.1,5.9,18,–,–,10,4.8,13,–,LXRb hcDAF ctr=–;hcDAF12 conf=7.5
c1ccc(-c2cc(-c3ccccc3)on2)cc1,12,1.7,5.7,18,–,–,18,12,18,–,LXRb hcDAF ctr=–;hcDAF12 conf=8.0
Cc1cccc(NC(=S)N2CCN(c3ccccn3)CC2)c1,–,–,–,–,–,–,·,·,·,·,
CC(C)[C@H](NC(=O)N1CCn2c1nc1ccccc12)C(=O)NCC1CCCO1 (some centres undefined),–,–,–,–,–,–,·,·,·,·,
CN(C(=O)c1ccc2c(c1)S(=O)(=O)N=C1CCCCCN12)c1ccccc1,–,–,–,–,–,–,·,·,·,·,
Clc1ccccc1N=C1NN=C(c2cccs2)CS1,10,1.3,7.2,18,–,–,9.5,5.3,16,–,LXRb hcDAF ctr=–;hcDAF12 conf=9.3
C#CC(C)OC(=O)C(C)NC(=O)c1ccccc1 (centres undefined),–,–,–,–,–,–,·,·,·,·,
N/C(=N\OC(=O)c1ccc2ccccc2c1)c1ccccc1Cl,–,–,8.8,14,–,–,–,3.5,13,–,
COc1ccc2c(CN(C)Cc3ccccc3)cc(=O)oc2c1,–,–,7.2,15,·,–,7.6,4.1,15,–,
CN(C)CCNc1ncnc2c1cnn2-c1ccc(Cl)cc1,7.8,–,5.5,18.9,–,13.5,10.0,6.6,13.8,–,SMARCA2 act conf=10.6;GAL4-VP16 Luc=11.5;LXRb hcDAF ctr=–;hcDAF12 conf=–
N=c1c2ccccc2nnn1-c1ccc(C(F)(F)F)cc1,–,–,–,–,–,–,·,·,·,·,
CNC(=O)c1sc2nc(-c3ccc(OC)cc3)cn2c1C,9.1,–,5.7,15.8,–,–,10.7,7.0,13.4,–,LXRb hcDAF ctr=–;hcDAF12 conf=–
O=C(c1ccccc1)N1CCN(C(=O)c2ccccc2)c2ccccc21,–,–,–,–,–,–,·,·,·,·,
O=C(NC1CCCC1)c1cc(=O)[nH]c2ccccc12,–,–,–,–,–,–,·,·,·,·,
Cc1cccc(-c2noc(-c3ccoc3C)n2)c1,–,–,–,–,–,–,·,·,·,·,
O=C(/C(C=Nc1ccc(Br)cc1)=C(/O)c1ccco1)C(F)(F)F,–,–,5.3,19,–,–,17,–,16,–,
Cc1ccsc1/C=N/NC(=O)Nc1ccccc1,–,1.1,5.8,17,5.2,–,11,6.9,17,–,
COc1ccc(Cn2c(-c3ccc(OC)cc3)nc3ccccc32)cc1,–,–,–,–,–,–,·,·,·,·,
Cc1cc(=O)[nH]c2cc(O)ccc12,–,–,–,–,–,–,·,·,·,·,
Cc1ccc(O)c(C(=O)CC(=O)c2ccccc2Cl)c1,–,–,5.0,22.5,5.3,–,–,–,–,–,
COc1ccc(/C=C/C(=O)Nc2ccccc2C(=O)O)cc1,6.2,–,5.2,14,–,–,7.9,–,11,–,
O=C(CSc1nnc(NC(=O)c2ccc(F)cc2)s1)NCc1ccco1,–,–,6.5,13.9,–,–,9.3,5.1,12.2,–,
SMILES,hcDAF-12 act,ssDAF12 agonist,DAX1 inh-1,hgDAF12 agonist,DAX1 inh-2,SMARCA2 act,DAX1 inh confirm,SF1 AF2mut Luc,hgDAF12 ag,LXR ag 2,others
N/C(=N\OC(=O)c1ccc2ccccc2c1)c1ccncc1,7.1,1.1,5.2,17,5.2,–,10,6.2,14,–,LXRb hcDAF ctr=–;hcDAF12 conf=–
O=C(C1CCC(CNc2c(N3CCCCC3)c(=O)c2=O)CC1)N1CCN(c2ccccn2)CC1 (centres undefined),–,–,–,–,–,–,·,·,·,·,
Cc1ccc(-c2nc3ccc([N+](=O)[O-])cc3[nH]2)cc1,7.1,–,9.2,18,–,–,14,6.7,18,–,LXRb hcDAF ctr=–;hcDAF12 conf=7.1
CC(=O)c1sc(NC(=O)c2ccc(COc3ccccc3Cl)o2)nc1C,–,–,–,–,–,–,·,·,·,·,
CN1OC[C@@H]2CN(C(=O)C(C)(C)C)[C@H](c3ccc(-c4cc5ccccc5o4)cc3)C[C@@H]21,–,–,–,–,–,–,·,·,·,·,
COC(=O)[C@]1(CNS(=O)(=O)C2CC2)CC(=O)N(C)[C@@H]1c1ccccc1,–,–,–,–,·,–,·,·,·,·,
Clc1ccc(/C=C/c2nc3ccccc3[nH]2)cc1,7.7,–,4.5,14,–,–,11,5.8,13,–,LXRb hcDAF ctr=–;hcDAF12 conf=8.9
COC(=O)C1C(=O)c2c([nH]c(C(=O)OC3CCCC3C)c2C)CC1C (centres undefined),–,–,4.7,18,–,–,5.5,3.3,11,–,
